In PubChem BioAssay (NCATS) one finds Potency data, which are given here for 18 compounds.

SMILES strings stand for the structures. Inconclusive results are not listed. Entries that show only a call come without a potency. Calls of active or inactive are those of the source. The call rests on the fitted dose curve; in most records, active means well fitted cell-killing curve with a large enough effect; inconclusive means small, poorly fitted or top-dose-only effect; inactive means flat fitted curve, though single readings scatter.
Potency means the concentration at half of the fitted maximal effect.

One assay is described as follows: Cell Viability - LYMP2-011 (AID 969).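 Further: cells exposed to compound for 24 hours; nearly all actives have a fitted effect of over 60% in size.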 Particulars: LYMP2-011 lymphoblastoid cells viability; series mostly up to 92.2 µM. An outline of the steps: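 Luminescent ATP read-out (CellTiter-Glo, 30 min RT) after 24 hr compound exposure at 37 C in human lymphoblastoid cells, 2500 cells/well. Decreasing ATP indicates cytotoxicity; AC50 from standard Hill fit.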
As to `Cc1cc(Nc2ccc(O)cc2)ccc1N`, the Potency is 50.1 µM (active).
On the same count and under the same terms, as for `CN(C)c1ccc(C2(c3ccc(N(C)C)cc3)OC(=O)c3cc(N(C)C)ccc32)cc1`, the entry is “inactive”; as for `O=C(OCC(COC(=O)c1ccccc1)(COC(=O)c1ccccc1)COC(=O)c1ccccc1)c1ccccc1`, “inactive”; as for `CC(=O)Nc1ccc(C(=O)CCl)cc1`, 6.31 µM (active).
Take `Nc1ccc2cc3ccccc3cc2c1`: the Potency entry was “inactive”.
Still for that read-out and setting: as for `c1ccc2c(c1)-c1cccc3c1c-2cc1ccccc13`, the entry is “inactive”; as for `O=C=Nc1ccc(Cc2ccc(N=C=O)cc2)cc1`, “inactive”; as for `O=[N+]([O-])c1cc([N+](=O)[O-])c2ccc(S(=O)(=O)O)cc2c1O`, “inactive”.
`Cc1cc(O)c(C(C)(C)C)cc1Sc1cc(C(C)(C)C)c(O)cc1C`: the Potency is 39.8 µM (active).
Still for that read-out and setting: as for `CCC(C)Nc1ccc(NC(C)CC)cc1` (stereo not given), the figure is 6.31 µM (active); as for `CNc1ccc(O)cc1`, 6.31 µM (active).
On the same count and under the same terms, as for `C=CC(=O)OCCOCCOC(=O)C=C`, the figure is 20 µM (active); as for `O=C1OC2(c3cc(Br)c(O)c(Br)c3Oc3c2cc(Br)c(O)c3Br)c2c(Cl)c(Cl)c(Cl)c(Cl)c21`, “inactive”; as for `c1ccc2c(c1)ccc1cc3c(ccc4ccccc43)cc12`, “inactive”.
As to `C=C(C)c1ccccc1`, the Potency result was “inactive”.
The same measure, in the same setting: the result for `O=C1OC(O)C(C(Cl)Cl)=C1Cl` (stereo not given) reads 25.1 µM (active).

Another assay is described as follows: Cell Viability - LYMP2-013 (AID 970).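 Further: cells exposed to compound for 24 h at 37 °C; nearly all actives have a fitted effect of over 55% in size.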 Particulars: LYMP2-013 lymphoblastoid cells viability; series mostly up to 92.2 µM. In short, it runs like this: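 CellTiter-Glo luminescence (cellular ATP) read after 30 min at RT. Cells: human lymphoblastoid line, 2500/well, 24 hr compound exposure at 37 C. Tetraoctylammonium bromide positive control; AC50 via standard Hill fit of qHTS titrations.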
For `Cc1cc(Nc2ccc(O)cc2)ccc1N`, the Potency was 50.1 µM (active).
Still for that read-out and setting: as for `CN(C)c1ccc(C2(c3ccc(N(C)C)cc3)OC(=O)c3cc(N(C)C)ccc32)cc1`, the entry is “inactive”.
For the compound `O=C(OCC(COC(=O)c1ccccc1)(COC(=O)c1ccccc1)COC(=O)c1ccccc1)c1ccccc1`, the Potency entry is “inactive”.
Same read-out and setting: the result for `CC(=O)Nc1ccc(C(=O)CCl)cc1` reads 6.31 µM (active); that for `Nc1ccc2cc3ccccc3cc2c1`, “inactive”.
Still for that read-out and setting: the result for `c1ccc2c(c1)-c1cccc3c1c-2cc1ccccc13` reads “inactive”; that for `O=C=Nc1ccc(Cc2ccc(N=C=O)cc2)cc1`, “inactive”.
For the compound `O=[N+]([O-])c1cc([N+](=O)[O-])c2ccc(S(=O)(=O)O)cc2c1O`, the Potency entry was “inactive”.
Take `Cc1cc(O)c(C(C)(C)C)cc1Sc1cc(C(C)(C)C)c(O)cc1C`: the Potency was 31.6 µM (active).
Same read-out and setting: the result for `CCC(C)Nc1ccc(NC(C)CC)cc1` (stereo not given) reads 6.31 µM (active); that for `CNc1ccc(O)cc1`, 6.31 µM (active); that for `C=CC(=O)OCCOCCOC(=O)C=C`, 25.1 µM (active).
Take `Oc1ccc2cc(SSc3ccc4cc(O)ccc4c3)ccc2c1`: the Potency is 50.1 µM (active).
For the compound `c1ccc2c(c1)ccc1cc3c(ccc4ccccc43)cc12`, the Potency result was “inactive”.
In the case of `C=C(C)c1ccccc1`, the Potency entry was “inactive”.
With `O=C1OC(O)C(C(Cl)Cl)=C1Cl` (stereo not given), the Potency was 25.1 µM (active).

The nature of another assay: Cell Viability - LYMP2-015 (AID 971).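 Further: cells exposed to compound for 24 h; nearly all actives have a fitted effect of over 55% in size.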 The settings on record: LYMP2-015 lymphoblastoid cell viability; series mostly up to 92.2 µM. In short, it runs like this:
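qHTS cytotoxicity: 2500 cells/well, 5 hr 37 C, compound 24 hr 37 C, CellTiter-Glo 30 min RT, luminescence. Loss of ATP = toxicity; AC50 via standard Hill fit.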
For the compound `Cc1cc(Nc2ccc(O)cc2)ccc1N`, the Potency is 39.8 µM (active).
Consider `CN(C)c1ccc(C2(c3ccc(N(C)C)cc3)OC(=O)c3cc(N(C)C)ccc32)cc1`, for which the Potency entry is “inactive”.
Turning to `O=C(OCC(COC(=O)c1ccccc1)(COC(=O)c1ccccc1)COC(=O)c1ccccc1)c1ccccc1`, the Potency entry was “inactive”.
Still for that read-out and setting: the result for `CC(=O)Nc1ccc(C(=O)CCl)cc1` reads 5.01 µM (active); that for `Nc1ccc2cc3ccccc3cc2c1`, “inactive”.
Still for that read-out and setting: as for `c1ccc2c(c1)-c1cccc3c1c-2cc1ccccc13`, the entry is “inactive”; as for `O=C=Nc1ccc(Cc2ccc(N=C=O)cc2)cc1`, “inactive”; as for `O=[N+]([O-])c1cc([N+](=O)[O-])c2ccc(S(=O)(=O)O)cc2c1O`, “inactive”.
On to `Cc1cc(O)c(C(C)(C)C)cc1Sc1cc(C(C)(C)C)c(O)cc1C`, for which the Potency is 39.8 µM (active).
Same read-out and setting: as for `CCC(C)Nc1ccc(NC(C)CC)cc1` (stereo not given), the figure is 3.98 µM (active).
Same read-out and setting: the result for `CNc1ccc(O)cc1` reads 5.01 µM (active); that for `C=CC(=O)OCCOCCOC(=O)C=C`, 15.8 µM (active).
Same read-out and setting: the result for `c1ccc2c(c1)ccc1cc3c(ccc4ccccc43)cc12` reads “inactive”; that for `C/C=C1\C(=O)C[C@H]2[C@@H]3CCC4=CC(=O)CC[C@]4(C)[C@H]3CC[C@]12C`, “inactive”.
With `C=C(C)c1ccccc1`, the Potency entry was “inactive”.
The same measure, in the same setting: the result for `O=C1OC(O)C(C(Cl)Cl)=C1Cl` (stereo not given) reads 25.1 µM (active).

A short description of another assay: Cell Viability - LYMP2-017 (AID 972).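 Further: cells exposed to compound for 24 hours at 37 °C; nearly all actives have a fitted effect of over 55% in size.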 The settings on record: LYMP2-017 lymphoblastoid cell viability; series mostly up to 92.2 µM. In short, it runs like this:
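Luminescent ATP read-out (CellTiter-Glo, 30 min RT) reports viable cell number. Cells: human lymphoblastoid line, 2500 per well, 5 hr preincubation, 24 hr compound exposure at 37 C. AC50 is derived from qHTS concentration-response data using the standard Hill model.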
`Cc1cc(Nc2ccc(O)cc2)ccc1N`: the Potency is 39.8 µM (active).
`CN(C)c1ccc(C2(c3ccc(N(C)C)cc3)OC(=O)c3cc(N(C)C)ccc32)cc1`: the Potency result was “inactive”.
Same read-out and setting: the result for `O=C(OCC(COC(=O)c1ccccc1)(COC(=O)c1ccccc1)COC(=O)c1ccccc1)c1ccccc1` reads “inactive”; that for `CC(=O)Nc1ccc(C(=O)CCl)cc1`, 5.01 µM (active); that for `Nc1ccc2cc3ccccc3cc2c1`, “inactive”.
For the compound `c1ccc2c(c1)-c1cccc3c1c-2cc1ccccc13`, the Potency entry was “inactive”.
Turning to `O=C=Nc1ccc(Cc2ccc(N=C=O)cc2)cc1`, the Potency entry is “inactive”.
Still for that read-out and setting: as for `O=[N+]([O-])c1cc([N+](=O)[O-])c2ccc(S(=O)(=O)O)cc2c1O`, the entry is “inactive”; as for `Cc1cc(O)c(C(C)(C)C)cc1Sc1cc(C(C)(C)C)c(O)cc1C`, 50.1 µM (active); as for `CCC(C)Nc1ccc(NC(C)CC)cc1` (stereo not given), 3.98 µM (active).
The same measure, in the same setting: as for `CNc1ccc(O)cc1`, the figure is 3.98 µM (active); as for `C=CC(=O)OCCOCCOC(=O)C=C`, 20 µM (active); as for `O=C1OC2(c3cc(Br)c(O)c(Br)c3Oc3c2cc(Br)c(O)c3Br)c2c(Cl)c(Cl)c(Cl)c(Cl)c21`, “inactive”.
Consider `Oc1ccc2cc(SSc3ccc4cc(O)ccc4c3)ccc2c1`, for which the Potency was 50.1 µM (active).
`c1ccc2c(c1)ccc1cc3c(ccc4ccccc43)cc12`: the Potency result was “inactive”.
Same read-out and setting: the result for `C=C(C)c1ccccc1` reads “inactive”; that for `O=C1OC(O)C(C(Cl)Cl)=C1Cl` (stereo not given), 25.1 µM (active).
